Compound activity from PubChem BioAssay.
This is a sample that favours compounds with a hit; in the whole collection about 4.7% have one here.
TRHR PAM – qHTS for Small Molecule Agonists and Allosteric Enhancers of Human TRH Receptor: Primary Screen for Enhancers | Thyrotropin-releasing hormone receptor (Homo sapiens), P34981 | AID 493056, 2011 | TRHR cells, fluo-8 calcium fluorescence, EC20 TRH enhancement | enhancement, % at 2 µM | actives 0.66% (n = 360,000); in the data active = enhancement above about 30%
Target sequence (P34981 whole entry, looked up): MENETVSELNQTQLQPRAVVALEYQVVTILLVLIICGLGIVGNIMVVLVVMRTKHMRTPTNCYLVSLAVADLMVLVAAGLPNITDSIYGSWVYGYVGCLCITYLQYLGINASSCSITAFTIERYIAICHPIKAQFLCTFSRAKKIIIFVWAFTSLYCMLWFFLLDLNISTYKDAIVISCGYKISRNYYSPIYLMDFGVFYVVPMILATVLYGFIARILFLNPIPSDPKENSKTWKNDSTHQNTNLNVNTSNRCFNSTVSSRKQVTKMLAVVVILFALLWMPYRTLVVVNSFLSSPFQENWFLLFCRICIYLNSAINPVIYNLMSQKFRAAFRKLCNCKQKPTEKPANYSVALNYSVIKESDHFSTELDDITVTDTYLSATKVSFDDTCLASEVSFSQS
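Enhancer read-out: after compound pinning and an initial kinetic agonist-mode read, an EC20 of TRH (10 nM final) was injected and fluo-8 calcium signal (Ex 480/Em 530) followed at 1 s/cycle for 100 cycles in TRHR-expressing cells.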
D1 potentiator – Potentiators of Human D1 Dopamine Receptor: qHTS; D(1A) dopamine receptor (Homo sapiens), P21728; HEK293 TREx D1 cells, calcium flux, dopamine EC20 potentiation; potentiation, % at 10 µM; actives 0.036% (n = 360,000); in the data active = potentiation above about 30%
TRHR ag – qHTS for Small Molecule Agonists and Allosteric Enhancers of Human TRH Receptor: Primary Screen for Agonists. Thyrotropin-releasing hormone receptor (Homo sapiens), P34981. TRHR cells, calcium flux fluo-8, FDSS agonist mode. activation, % at 2 µM. actives 0.18% (n = 360,000). AID 493084, 2011
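Agonist-mode FDSS calcium read (Ex 480/Em 530, 1 s cycles) in 1536-well TRHR cells with fluo-8 dye, after 10-cycle baseline and 23 nL compound addition; TRH at EC20 (10 nM final) added afterwards for the enhancer phase.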
D1 agonist – Allosteric Agonists of the Human D1 Dopamine Receptor: qHTS; D(1A) dopamine receptor (Homo sapiens), P21728; actives 1% (n = 360,000); HEK293 T-REx D1 cells, calcium flux, agonist mode; activation, % at 2 µM
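Tetracycline-induced HEK293 TREx D1 cells, force-coupled to calcium signalling, were dye-loaded with a no-wash calcium kit. Compound was pin-added after a 10 s baseline. Fluorescence was read kinetically at 1 cycle/s for 180 s, with calcium rises flagged as agonism.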
D1 antagonist – Antagonist of Human D 1 Dopamine Receptor: qHTS; AID 504652, 2011; activity change, negative = inhibition, % at 10 µM; actives 3.2% (n = 360,000); D(1A) dopamine receptor (Homo sapiens), P21728; HEK293 TREx D1 cells, calcium flux, dopamine EC80; active compounds read low; in the data active = activity change below about -30%
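Compound effects on dopamine-evoked calcium signalling were measured in tetracycline-induced HEK293 Trex D1 cells. Dopamine at EC80 followed a 180 s compound pre-read, and fluorescence was tracked kinetically for 180 s more.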
Large screens that a line does not name were inactive. Rule as the data show it, unless noted: active = activation above about 30%; inactive = the rest.

Fc1ccc(CNc2nc(-c3ccco3)cc(C(F)(F)F)n2)cc1	TRHR PAM 38
CCOC(=O)C1CCCN(S(=O)(=O)c2ccc3c(c2)CCN3C(=O)CC)C1 (centres undefined)	none
COC(=O)Cc1c(C)c2cc3c(c(C)c2oc1=O)OCN(CCc1ccc(OC)cc1)C3	none
CCOc1ccc(NS(=O)(=O)c2ccc3c(c2)N(C(C)=O)CC3)cc1	D1 antagonist -32
NC(=O)CNC(=O)C1CCCc2c1[nH]c1ccc(Cl)cc21 (centres undefined)	none
COc1ccccc1-c1noc2ncnc(Nc3cccc(C)c3C)c12	D1 antagonist -32.0
CC(C)NS(=O)(=O)c1ccc(NC(=O)C(C)Oc2ccc(C(=O)c3ccccc3)cc2)cc1 (centres undefined)	D1 agonist 136.0
CCc1c(C)sc2c1CCN(C(=O)Nc1cc(OC)c(OC)c(OC)c1)C2c1ccccc1 (centres undefined)	D1 antagonist -40.3
CCNC(=S)NNC(=O)c1cc(-c2cc(C)ccc2C)nc2ccccc12	D1 antagonist -31
O=S(=O)(c1ccc(SCc2ccc(Cl)cc2)nc1)N1CCCC1	D1 antagonist -32.7
CCOC(=O)c1sc2ncn(CC(=O)Nc3ccc(OCC)cc3)c(=O)c2c1C	none
COc1ccc(-n2nc(C(=O)NCCc3ccc(Cl)cc3)c3c4ccccc4n(C)c3c2=O)cc1	none
O=[N+]([O-])c1ccc(-n2nnnc2-c2ccccc2)cc1	TRHR PAM 36
CC(=O)Nc1nnc(/C=C/c2cccc([N+](=O)[O-])c2)s1	D1 antagonist -54
CC1=C(C(=O)Nc2cccc(C)c2C)C2(CCCCC2)OC1=O	none
Cc1ccc(C)c2sc(NC(=O)CN3C(=O)CCC3=O)nc12	D1 antagonist -45
COc1ccc(-c2cn3c(n2)sc2cc(C(=O)Nc4cc(Cl)ccc4C)ccc23)cc1	none
CN(c1ccc(OCC(=O)OCC(=O)Nc2ccc(Br)cc2)cc1)S(=O)(=O)c1cccs1	none
COCC(=O)N/N=C\c1ccc(OC/C=C/c2ccccc2)c(OC)c1	none
Cc1ccc(NC(=O)c2sc3nc(-c4ccc(F)cc4)cn3c2C)c(C)c1	none
CCCN(CCC)CC(O)Cn1cc(/C=C/C(=O)c2ccc(OC)cc2)c2ccccc21 (centres undefined)	D1 agonist 128, D1 antagonist -41
Cc1cc(C)c(OCCCNCc2ccccc2)c(Br)c1	D1 agonist 37.4
O=C(Nc1cccc2ccccc12)N(CCO)C1CCS(=O)(=O)C1 (centres undefined)	D1 antagonist -71
Cc1ccc(-n2ncc3c(N4CCN(Cc5ccccc5)CC4)ncnc32)cc1Cl	none
CCCN1CCC(=O)N([C@H](CSc2ccc(OC)cc2)CC(C)C)CC1	D1 antagonist -34
CCCCN(C)CC(O)Cn1cc(/C=C/C(=O)c2ccc(Br)cc2)c2ccccc21 (centres undefined)	D1 agonist 125.6, D1 antagonist -56.7
COc1ccc(C(=O)Oc2cccnc2)cc1	D1 antagonist -32
CCCn1c(/C=C/c2ccco2)nc2ccccc21	none
CCCN(CCC)CC(O)Cn1cc(/C=C/C(=O)c2ccc(Br)cc2)c2ccccc21 (centres undefined)	D1 agonist 33
O=C(CSc1ccccc1F)NNC(=O)c1ccncc1	none
Cc1cc(C)cc(NC(=O)C2CCN(S(=O)(=O)c3c(C)n[nH]c3C)CC2)c1	D1 antagonist -77
COc1ccc(NS(=O)(=O)c2cccc(C(=O)N3CCN(Cc4ccc5c(c4)OCO5)CC3)c2)cc1	D1 antagonist -61.2
O=C(Cn1ncn2cccc2c1=O)NCc1cccc(Br)c1	none
Cc1ccc(CN2COc3c(Cl)cc4c(-c5ccccc5)cc(=O)oc4c3C2)cc1	D1 antagonist -32
Cc1ccc(-c2cnc(SCCNC(=O)c3ccco3)[nH]2)cc1	TRHR PAM 31
C/C(=N\NC(=O)C(O)c1ccccc1)c1ccc(Cl)s1 (centres undefined)	none
CCc1nc2ccc(C(=O)NCCCN3CCN(c4ccccc4F)CC3)cc2nc1CC	D1 antagonist -32
CC(C)(C)OC(=O)n1cc(/C=N/NC(=O)c2ccco2)c2ccccc21	TRHR PAM 30.9
CCOC(=O)/C=C/c1cc(F)c(S(=O)(=O)N2CCN(S(=O)(=O)c3ccc4c(c3)OCCO4)CC2)cc1F	none
CC(C)(C)c1ccc(C(=O)NCCc2csc(-c3ccc(Cl)cc3)n2)cc1	none
O=C(O)C1CCCCC1C(=O)Nc1ccccc1Nc1ccccc1 (centres undefined)	D1 antagonist -41
COc1ccc(Cl)cc1NC(=O)C(C)OC(=O)C1=NNC(=O)CC1 (centres undefined)	D1 antagonist -66
Cc1ccc(NC(=O)CSc2nc3c(oc4ccccc43)c(=O)n2Cc2ccco2)cc1	none
Cn1c(=O)n(C)c2cc([N+](=O)[O-])c(N3CCN(C(=O)c4ccc(Cl)cc4)CC3)cc21	D1 antagonist -57
CCCCCCCCCCCC(=O)NC(Cc1ccc(OC)c([N+](=O)[O-])c1)C(=O)O (centres undefined)	D1 agonist 137, D1 antagonist -48
CN(C)c1ccc(/C=C/c2ccc3ccccc3[n+]2C)cc1	none
N#CC(C#N)=C1C=CC=CN1/C(=C\c1ccccc1Cl)C(=O)c1ccccc1	D1 antagonist -50
CCc1ccc(CNC(=O)c2ccc3c(c2)c(C)c(C)n3Cc2ccccc2)cc1	none
CCOC(=O)c1cnc2c(C#N)cnn2c1N	TRHR PAM 36.3
CN1C(C(=O)NC(C)(C)C)=CC(c2ccc3c(c2)OCO3)=NS1(=O)=O	none
CCCN(CCC)CC(O)Cn1cc(/C=C/C(=O)c2ccc(C)cc2)c2ccccc21 (centres undefined)	D1 agonist 133, D1 antagonist -42
COC(=O)c1ccc(Cn2ncc3c4sc(C)cc4n(C)c3c2=O)cc1	none
COc1cccc(-n2c(SCC(=O)Nc3cccc(C)c3)nc3c([nH]c4ccccc43)c2=O)c1	none
OC[C@H]1O[C@@H](O[C@@H]2[C@@H](CO)O[C@@](O)(CO)[C@H]2O)[C@H](O)[C@@H](O)[C@H]1O	D1 antagonist -36
Cn1nnnc1Sc1ncnc2scc(-c3ccc(N)cc3)c12	none
Cc1ccc(N2C(=O)C3C4C=CC(CNC(=S)Nc5ccc(F)cc5)(O4)C3C2=O)cc1 (centres undefined)	none
O=C(COc1ccc2c3c(c(=O)oc2c1)CCC3)Nc1ccc(CN2CCOCC2)cc1	TRHR PAM 33.0
